This is one part of a sample in which hits are shown more often than they occur.
PD-1 reverse act: activators reversing PD-1 mediated T-cell inhibition; primary human CD4 T cells, PD-L1 beads, CellTiter-Glo 96 h; activation, % (concentration not given with the values); 29,000 tested, under 10 active; call rule not given here;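 also: 0% = median vehicle wells and 100% = positive control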
STK33 inh: inhibitors of human STK33 kinase | ADP-Glo luminescence, MBP substrate | inhibition, % at 12.5 µM | Q9BYT3 | AID 2322 | 27,000 compounds, 0.44% hits; in the data active = inhibition above about 20%; inconclusive = no clear call, values can overlap the other calls
Target sequence (Q9BYT3 whole entry, looked up): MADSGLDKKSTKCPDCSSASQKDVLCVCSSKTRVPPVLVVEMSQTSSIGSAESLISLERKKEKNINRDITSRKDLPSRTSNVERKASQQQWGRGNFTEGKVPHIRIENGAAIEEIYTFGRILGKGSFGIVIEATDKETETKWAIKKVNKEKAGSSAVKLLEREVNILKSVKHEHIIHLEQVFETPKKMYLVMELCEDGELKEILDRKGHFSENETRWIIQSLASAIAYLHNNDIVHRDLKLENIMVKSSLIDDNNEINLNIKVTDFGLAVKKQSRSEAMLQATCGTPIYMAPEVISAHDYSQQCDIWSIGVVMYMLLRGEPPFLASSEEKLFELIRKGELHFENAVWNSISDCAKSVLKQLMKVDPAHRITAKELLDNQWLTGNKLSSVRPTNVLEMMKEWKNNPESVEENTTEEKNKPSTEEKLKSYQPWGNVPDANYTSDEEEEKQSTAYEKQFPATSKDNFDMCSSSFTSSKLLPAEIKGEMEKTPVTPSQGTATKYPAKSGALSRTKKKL
NOMO-1 viab: STK33 inhibitor candidate reducing NOMO-1 cell viability; 37,000 compounds, 7.5% hits; NOMO-1 AML viability, CellTiter-Glo luminescence, 72 h; inhibition, % (no concentration beside the values); in the data active = inhibition above about 80%; inconclusive = no clear call, values can overlap the other calls
Numbers without * were called inactive; ? = inconclusive; · = no result shown.

SMILES	PD-1 reverse act	STK33 inh	NOMO-1 viab
CN1CC(C(=O)N[C@]2(C)O[C@@]3(O)[C@@H]4CCCN4C(=O)[C@H](Cc4ccccc4)N3C2=O)C=C2c3cccc4[nH]cc(c34)C[C@H]21 (stereo partly specified)	0	9	14
C[C@]12CCC(=O)C=C1C=CC1C2CC[C@@]2(C)C1CC[C@@]2(O)CCC(=O)O (stereo partly specified)	·	-4	17
CCCCn1c(=O)c(C(=O)NCc2ccccn2)c(O)c2ccccc21	·	5	66
C=CCN1CCc2cccc3c2[C@H]1Cc1ccc(O)c(O)c1-3	·	3	114*
C=CC1C[N+]2([O-])CCC1CC2C(O)c1ccnc2ccccc12 (stereo unspecified)	·	0	·
Cc1ccc(NC(=O)c2cccc(OC(=O)N(C)c3ccccc3)c2)cc1C	-1	·	20
C[C@]12CC[C@H](O)C[C@H]1CCC1C2CC[C@]2(C)[C@@H](C3=CC(=O)OC3)[C@@H](O)C[C@]12O (stereo partly specified)	·	1	97*
O=C1NC(=O)C(=Cc2cn(Cc3ccccc3)c3ccccc23)C(=O)N1	-2	·	126*
CN1C(=O)CCS(=O)(=O)C1c1ccc(Cl)cc1 (stereo unspecified)	·	-1	-5
C=CCN1CC[C@]23c4c5ccc(O)c4O[C@H]2C(=O)CC[C@@]3(O)[C@H]1C5	5	-1	-3
CNc1ccc2oc(C[C@@H]3OC4(CC[C@@H]3C)O[C@H](C(C)C(=O)c3ccc[nH]3)[C@H](C)C[C@H]4C)nc2c1C(=O)O (stereo partly specified)	·	1	120*
C[C@H]1CN([C@@H](C)CO)C(=O)CCCn2nncc2CO[C@H]1CN(C)C(=O)Oc1ccc2ccccc2c1	·	-1	·
CC(=O)CC(c1ccc(Br)cc1)c1c(O)c2ccccc2oc1=O (stereo unspecified)	·	-1	-15
CN[C@@H]1C[C@@]2(C)O[C@@H]([C@@H]1OC)n1c3ccccc3c3c4c(c5c6ccccc6n2c5c31)C(=O)NC4	·	131*	114*
CO[C@H]1[C@H](O)[C@H](O[C@H]2CC[C@]3(C)C4CC[C@]5(C)C(C6=CC(=O)OC6)CC[C@]5(O)C4CC[C@@H]3C2)O[C@@H](C)[C@@H]1O (stereo partly specified)	·	-3	110*
Cc1ccc2cc3c(ccc4ccccc43)c3c2c1CC3	·	2	18
CC(C)(C)NC[C@H](O)COc1cccc2[nH]c(C#N)cc12	9	-1	1
O=C(/C=C/c1ccccc1)OCC1OC(OC2OC=CC3C(O)C4OC4(CO)C23)C(O)C(O)C1O (stereo unspecified)	1	0	1
CC1(C)C(C(=O)Nc2ccc(S(=O)(=O)c3ccc(NC(=O)C4C(C)(C)C4(C)C)cc3)cc2)C1(C)C	2	·	-2
CC(=O)OC[C@]12C[C@H](O)C(C)=C[C@H]1O[C@@H]1[C@H](O)[C@@H](OC(C)=O)[C@@]2(C)[C@]12CO2	-5	-2	123*
C/C=C(/C)C(=O)OC1CCN2CC=C(COC(=O)C(O)(C(C)O)C(C)(C)O)C12 (stereo unspecified)	4	-1	4
C=C1[C@@]23C(=O)O[C@H](C)[C@]24O[C@@]2(C(=C)[C@]5(C=CC(=O)OC5(C)C)CC[C@]32C)[C@H](O)[C@@]1(C)OC4=O	-2	-5	9
COc1ccc(CCNCc2cccnc2)cc1OC	·	-2	20
CCOC(=O)c1c(C)n(Cc2ccccc2)c2ccc(OCC(O)CNC(C)(C)C)cc12 (stereo unspecified)	-7	·	117*
C=CC1CN2CCC3(C(=O)Nc4ccccc43)C2CC1/C(=C/OC)C(=O)OC (stereo unspecified)	2	1	30
SMILES	PD-1 reverse act	STK33 inh	NOMO-1 viab
COc1cc(C2=NC(O)C(=O)Nc3ccc(Cl)cc32)ccc1O (stereo unspecified)	4	2	3
CCCCC/C=C\C/C=C\C/C=C\C/C=C\CCCC(=O)NCc1ccc(O)c(OC)c1	·	-7	117*
COc1ccc(OC)c(NC(=S)NCCc2cnc[nH]2)c1	3	-2	38
CC(=O)[C@H]1CC[C@H]2[C@@H]3CC[C@H]4C[C@H](O)CC[C@]4(C)[C@H]3CC[C@]12C	·	-12	40
C[C@@H]1CCOC(=O)C=CC=CC(=O)O[C@@H]2C[C@H]3O[C@@H]4C=C(CO)CC[C@]4(COC(=O)[C@H]1O)[C@]2(C)[C@]31CO1	0	-3	-2
CCN1C[C@]2(COC)[C@H](O)C[C@H](OC)[C@@]34[C@@H]5C[C@]6(O)[C@H](OC(=O)c7ccccc7)[C@@H]5[C@@](OC(C)=O)(C([C@H](OC)[C@H]23)[C@@H]14)[C@@H](O)[C@@H]6OC	4	-1	29
COC1=CC(=O)O[C@@H](CCc2ccccc2)C1	0	-3	12
CC1(C)C(=O)C=C[C@@]2(C)C1C(=O)C(=O)[C@]1(C)C2CC[C@@]2(C)[C@H](c3ccoc3)C[C@H]3O[C@]321 (stereo partly specified)	·	-8	108*
CC(C)c1cc2c(cc1O)[C@@]1(C)CCCC(C)(C)[C@@H]1CC2	-3	-3	?
CN1C2C[C@H](OC(=O)[C@H](CO)c3ccccc3)C[C@H]1[C@@H](O)C2	·	2	-3
COc1ccc2c3c1O[C@H]1[C@@H](O)C=C[C@H]4C(C2)N(C)CCC341 (stereo partly specified)	·	4	·
Cc1cccc(N2C(=O)NC(=O)C(CCc3ccncc3)(CCc3ccncc3)C2=O)c1	2	-1	3
CC(C)(C)c1cc(C=C(C#N)C#N)cc(Br)c1O	0	5	57
O=C(c1ccco1)c1cn(CCCOc2ccccc2)c2ccccc12	-1	9	31
CC(C)[C@H]1C(=O)O[C@H](C(C)C)C(=O)N(C)[C@@H](C(C)C)C(=O)O[C@H](C(C)C)C(=O)N(C)[C@@H](C(C)C)C(=O)O[C@H](C(C)C)C(=O)N1C	0	-3	119*
OC[C@H]1O[C@@H](n2cnc3cc(Cl)c(Cl)cc32)C(O)[C@H]1O (stereo partly specified)	4	10	87*
CC(=O)OC[C@]12CCC(C)=C[C@H]1O[C@@H]1[C@H](O)[C@@H](OC(C)=O)[C@@]2(C)[C@]12CO2	-10	2	109*
O=C1C=C2C=C[C@@H]3C[C@@]2(O1)[C@H]1CCCCN31	·	3	91*
C/C=C1/CN2C3CC1C(CO)C2Cc1c3[nH]c2ccc(OC)cc12 (stereo unspecified)	·	-5	·
COc1cc(C(=O)O[C@H]2[C@@H]3C=CO[C@@H](O[C@@H]4O[C@H](CO)[C@@H](O)[C@H](O)[C@H]4O)[C@@H]3[C@@]3(CO)O[C@@H]23)ccc1O	3	3	-14
CCOC(=O)C1C2c3ccccc3C(c3ccccc32)C1C(=O)OCC (stereo unspecified)	0	·	35
O=C(Cn1cc(C(=O)c2ccccc2)c2ccccc21)Nc1ccc(F)cc1	0	-2	49
COC1CC(OC2CCC3(C)C(CCC4C3CCC3(C)C(C5=CC(=O)OC5)C(OC(C)=O)CC43O)C2)OC(C)C1OC1OC(COC2OC(CO)C(O)C(O)C2O)C(O)C(O)C1O (stereo unspecified)	-7	0	110*

Source: PubChem (Broad Institute)
